The antibiotic and cytotoxicity screens of Wong et al. (2023)
In all, about 39,000 compounds went through this assay and about 3,300 (8.5%) were called active. The sample holds actives, similar compounds and a random draw of the others, so the mix is not that of the screen.

system: HepG2; assay: cytotoxicity call (relative viability < 0.9); conditions: 10 µM

For `C[C@@H]1CN([C@@H](C)CO)C(=O)c2cc(NC(=O)CCCCCC(=O)Nc3ccccc3N)ccc2O[C@H]1CN(C)C(=O)Nc1cccc2ccccc12`, which cytotoxicity call is on record?
Its cytotoxicity call is “inactive”.

With `C[C@@H]1CN([C@H](C)CO)C(=O)c2cc(NS(=O)(=O)c3ccc(Cl)cc3)ccc2O[C@@H]1CN(C)Cc1ccc(C(=O)Nc2ccccc2N)cc1` as the compound, how does the cytotoxicity call read?
The cytotoxicity call was “inactive”.

With `C[C@@H]1CN([C@@H](C)CO)C(=O)c2cc(NC(=O)C3CCCCC3)ccc2O[C@@H](C)CCCCO[C@@H]1CN(C)Cc1ccncc1` as the compound, how does the cytotoxicity call read?
The cytotoxicity call was “inactive”.

`C[C@H](CO)N1C[C@H](C)[C@H](CN(C)Cc2ccccc2)Oc2ccc(NC(=O)Cn3cnnn3)cc2C1=O` was tested. Which cytotoxicity call did it give?
Its cytotoxicity call is “inactive”.

`C[C@@H]1CCCCO[C@@H](CN(C)C(=O)CCCN(C)C)[C@@H](C)CN([C@@H](C)CO)C(=O)c2cc(N(C)C)ccc2O1` was tested. Which cytotoxicity call did it give?
The cytotoxicity call was “inactive”.

`C[C@H]1CN([C@@H](C)CO)C(=O)c2cccc(NC(=O)c3ccc(-c4nccs4)cc3)c2O[C@@H]1CN(C)Cc1ccc(-c2ccccc2)cc1` was tested. Which cytotoxicity call did it give?
The cytotoxicity call was “inactive”.

How did the cytotoxicity call turn out when `C[C@@H]1CCCCO[C@@H](CN(C)Cc2ccc(Cl)c(Cl)c2)[C@H](C)CN([C@@H](C)CO)C(=O)c2cc(NC(=O)Nc3ccc(F)cc3)ccc2O1` was run?
The cytotoxicity call was “inactive”.

For `C[C@H]1CN([C@@H](C)CO)C(=O)c2cc(NC(=O)Nc3ccc(C(F)(F)F)cc3)ccc2O[C@@H]1CN(C)Cc1ccc(C(=O)Nc2ccccc2N)cc1`, which cytotoxicity call is on record?
The cytotoxicity call was “inactive”.

`C[C@H]1CN([C@@H](C)CO)C(=O)c2cccc(NC(=O)Nc3ccc(C(F)(F)F)cc3)c2O[C@@H]1CN(C)Cc1ccc(Oc2ccccc2)cc1` was tested. Which cytotoxicity call did it give?
The cytotoxicity call was “inactive”.

Which cytotoxicity call does the source give for `Cc1ccc(NC(=O)N(C)C[C@@H]2OCCCC[C@H](C)Oc3ccc(NC(=O)C4CCCCC4)cc3C(=O)N([C@H](C)CO)C[C@@H]2C)cc1` here?
The cytotoxicity call was “inactive”.

With `CC1(C)SC2C(NC(=O)Cc3ccccc3)C(=O)N2C1C(=O)[O-].[K+]` (configuration not stated) as the compound, how does the cytotoxicity call read?
Its cytotoxicity call is “inactive”.

With `C[C@@H]1CCCCO[C@@H](CN(C)CC2CCCCC2)[C@H](C)CN([C@@H](C)CO)C(=O)c2cc(NC(=O)Cc3ccccc3)ccc2O1` as the compound, how does the cytotoxicity call read?
Its cytotoxicity call is “inactive”.

How did the cytotoxicity call turn out when `C[C@@H]1CCCCO[C@H](CN(C)Cc2ccc(C(F)(F)F)cc2)[C@H](C)CN([C@@H](C)CO)C(=O)c2cc(NC(=O)Nc3ccc4c(c3)OCO4)ccc2O1` was run?
Its cytotoxicity call is “active”.

`Cc1ccc(S(=O)(=O)N(C)C[C@H]2Oc3ccc(NC(=O)CCN4CCOCC4)cc3CC(=O)N([C@@H](C)CO)C[C@@H]2C)cc1` was tested. Which cytotoxicity call did it give?
The cytotoxicity call was “inactive”.

`COc1ccc(S(=O)(=O)Nc2ccc3c(c2)CC(=O)N([C@H](C)CO)C[C@H](C)[C@H](CN(C)C)O3)cc1` was tested. Which cytotoxicity call did it give?
Its cytotoxicity call is “inactive”.

How did the cytotoxicity call turn out when `COc1nc(=NC(=O)NS(=O)(=O)Nc2cccc3cccnc23)nc(OC)[nH]1` was run?
Its cytotoxicity call is “active”.

How did the cytotoxicity call turn out when `C[C@@H]1CN([C@@H](C)CO)C(=O)c2cc(NC(=O)Nc3ccc(C(F)(F)F)cc3)ccc2O[C@@H](C)CCCCO[C@@H]1CN(C)C` was run?
The cytotoxicity call was “inactive”.

With `C[C@@H]1CCCCO[C@H](CN(C)Cc2ccc(C(=O)Nc3ccccc3N)cc2)[C@@H](C)CN([C@H](C)CO)C(=O)c2cc(NC(=O)c3ccccc3)ccc2O1` as the compound, how does the cytotoxicity call read?
The cytotoxicity call was “active”.

How did the cytotoxicity call turn out when `COc1ccc(NC(=O)Nc2ccc3c(c2)CC(=O)N([C@@H](C)CO)C[C@H](C)[C@@H](CN(C)Cc2ccc(-c4ccccc4)cc2)O3)cc1` was run?
The cytotoxicity call was “inactive”.

For `C[C@H](CO)N1C[C@H](C)[C@@H](CN(C)S(=O)(=O)c2cccs2)Oc2ccc(NC(=O)Cn3cnnn3)cc2C1=O`, which cytotoxicity call is on record?
The cytotoxicity call was “inactive”.

With `COc1cc([C@@H](O)CO)ccc1OS(=O)(=O)O` as the compound, how does the cytotoxicity call read?
Its cytotoxicity call is “inactive”.

For `Cc1noc(C)c1NC(=O)Nc1ccc2c(c1)C(=O)N([C@@H](C)CO)C[C@H](C)[C@@H](CN(C)S(=O)(=O)c1cccs1)OCCCC[C@H](C)O2`, which cytotoxicity call is on record?
The cytotoxicity call was “inactive”.

How did the cytotoxicity call turn out when `C[C@@H]1CN([C@H](C)CO)C(=O)c2c(c3ccccc3n2C)-c2ccccc2CO[C@H]1CN(C)Cc1ccc(Oc2ccccc2)cc1` was run?
Its cytotoxicity call is “inactive”.

How did the cytotoxicity call turn out when `COc1ccc(S(=O)(=O)N(C)C[C@@H]2Oc3ccc(NC(=O)CCN4CCOCC4)cc3C(=O)N([C@H](C)CO)C[C@@H]2C)cc1` was run?
The cytotoxicity call was “inactive”.

Which cytotoxicity call does the source give for `COc1ccc(S(=O)(=O)N(C)C[C@@H]2Oc3ccc(NC(=O)Nc4cccc5c4CCCC5)cc3CC(=O)N([C@@H](C)CO)C[C@@H]2C)cc1Cl` here?
The cytotoxicity call was “inactive”.

With `COc1ccc(S(=O)(=O)Nc2ccc3c(c2)C(=O)N([C@H](C)CO)C[C@H](C)[C@H](CN(C)C(=O)CCC(F)(F)F)OCCCC[C@@H](C)O3)cc1` as the compound, how does the cytotoxicity call read?
The cytotoxicity call was “inactive”.

`C[C@H](NC(=O)C[C@@H]1C[C@@H]2c3cc(NC(=O)Nc4ccc(C(F)(F)F)cc4)ccc3O[C@@H]2[C@H](CO)O1)c1ccccc1` was tested. Which cytotoxicity call did it give?
Its cytotoxicity call is “inactive”.

Which cytotoxicity call does the source give for `COCCOC(=O)N1C(=O)[C@@]2(c3cc(C#CC4(O)CCCCCC4)ccc31)[C@H](C(=O)N1CCN(c3ncccn3)CC1)[C@H]1C(=O)O[C@H](c3ccccc3)[C@H](c3ccccc3)N1[C@@H]2c1ccc(OCCO)cc1` here?
The cytotoxicity call was “inactive”.

With `COc1ccc(S(=O)(=O)N(C)C[C@@H]2Oc3ccc(NC(=O)Cn4cnnn4)cc3C(=O)N([C@H](C)CO)C[C@H]2C)cc1` as the compound, how does the cytotoxicity call read?
Its cytotoxicity call is “inactive”.

With `C[C@H]1CN([C@@H](C)CO)C(=O)c2cc(NS(=O)(=O)c3cn(C)cn3)ccc2O[C@@H]1CN(C)Cc1ccccc1` as the compound, how does the cytotoxicity call read?
The cytotoxicity call was “inactive”.

How did the cytotoxicity call turn out when `CCc1ccc(-c2cc3c(=O)n(CC(=O)NCCN4CCOCC4)nc(C)n3n2)cc1` was run?
The cytotoxicity call was “inactive”.

For `C[C@H](CO)N1C[C@H](C)[C@H](CN(C)Cc2ccccc2)Oc2c(NC(=O)Nc3ccc(C(F)(F)F)cc3)cccc2C1=O`, which cytotoxicity call is on record?
The cytotoxicity call was “inactive”.

Which cytotoxicity call does the source give for `Cc1[nH]c(=O)[nH]c(=O)c1CCC(=O)O` here?
The cytotoxicity call was “inactive”.

`O=C(CN1CCOCC1)N[C@H]1CC[C@@H](CCn2cc(C3CC3)nn2)O[C@H]1CO` was tested. Which cytotoxicity call did it give?
Its cytotoxicity call is “active”.

How did the cytotoxicity call turn out when `CON=C(C(=O)NC1C(=O)N2C(C(=O)[O-])=C(COC(N)=O)CSC12)c1ccco1.[Na+]` (configuration not stated) was run?
Its cytotoxicity call is “inactive”.

How did the cytotoxicity call turn out when `COc1ccc([Si](C)(C)[C@H]2[C@H](CC(=O)N(CCO)Cc3ccccc3)O[C@@]3(C(=O)N(C)c4c(Br)cc(C)cc43)[C@@H]2C)cc1` was run?
Its cytotoxicity call is “active”.

How did the cytotoxicity call turn out when `CCCN1C[C@H](C)[C@H](OC)CN(C)C(=O)c2ccc(NS(=O)(=O)c3cn(C)cn3)cc2OC[C@@H]1C` was run?
The cytotoxicity call was “inactive”.

Which cytotoxicity call does the source give for `COc1ccc(S(=O)(=O)Nc2ccc3c(c2)CC(=O)N([C@@H](C)CO)C[C@H](C)[C@H](CN(C)S(C)(=O)=O)O3)cc1` here?
Its cytotoxicity call is “inactive”.

`C[C@@H]1CCCCO[C@H](CN(C)C(=O)Nc2cccc3ccccc23)[C@@H](C)CN([C@@H](C)CO)C(=O)c2cc(NC(=O)c3ccncc3)ccc2O1` was tested. Which cytotoxicity call did it give?
Its cytotoxicity call is “active”.

With `Cc1noc(C)c1S(=O)(=O)Nc1ccc2c(c1)C(=O)N([C@@H](C)CO)C[C@@H](C)[C@@H](CN(C)C(=O)Nc1cccc3ccccc13)OCCCC[C@H](C)O2` as the compound, how does the cytotoxicity call read?
The cytotoxicity call was “inactive”.

With `CC(C)(C)S(=O)N1Cc2cc(C(=O)NCc3ccc4c(c3)OCO4)nc(-c3cccc(C#CCC4CCCC4)c3)c2[C@@H]1CCO` (some centres not stated) as the compound, how does the cytotoxicity call read?
Its cytotoxicity call is “inactive”.

With `CC12CC(OC1=O)C1(C)CCC3(C)C(=CCC4C5(C)CCC(O)C(C)(C)C5CCC43C)C1C2` (configuration not stated) as the compound, how does the cytotoxicity call read?
The cytotoxicity call was “inactive”.

For `C[C@H]1CN([C@@H](C)CO)C(=O)c2cccc(NS(=O)(=O)c3ccccc3)c2O[C@H]1CN(C)Cc1ccc(Oc2ccccc2)cc1`, which cytotoxicity call is on record?
Its cytotoxicity call is “inactive”.

`COc1ccc(S(=O)(=O)Nc2ccc3c(c2)C(=O)N([C@@H](C)CO)C[C@H](C)[C@@H](CN(C)Cc2ccc(Cl)c(Cl)c2)OCCCC[C@H](C)O3)cc1` was tested. Which cytotoxicity call did it give?
The cytotoxicity call was “active”.

How did the cytotoxicity call turn out when `C[C@@H]1CN([C@H](C)CO)C(=O)c2cc(NC(=O)c3ccccc3)ccc2O[C@@H](C)CCCCO[C@@H]1CN(C)Cc1ccncc1` was run?
The cytotoxicity call was “inactive”.

With `O=C1O[C@H](c2ccccc2)[C@H](c2ccccc2)N2[C@H]1[C@@H](C(=O)Nc1nc3ccccc3s1)[C@]1(C(=O)Nc3ccc(C#CCCO)cc31)[C@H]2c1ccc(OCCO)cc1` as the compound, how does the cytotoxicity call read?
The cytotoxicity call was “inactive”.

With `C[C@@H]1CN([C@H](C)CO)C(=O)c2cccc(NC(=O)CCCCCC(=O)Nc3ccccc3N)c2O[C@H]1CN(C)S(C)(=O)=O` as the compound, how does the cytotoxicity call read?
The cytotoxicity call was “inactive”.
